We go through three compounds from PubChem BioAssay (EPA / NIEHS).

The source made the active and inactive calls. The calls were made as follows: active = hit-call score of the fitted dose curve at least 0.9, where 1 is the maximum; inactive = score below 0.9.

Holding throughout (conditions): mRNA level, 48 h; actives raise or lower the signal
Read-out in assay [1]: ABC Transporter (ABCB11), ABCB11 (gene 8647)
Description: LTEA_HepaRG_ABCB11: Life Technologies and Expression Analysis (LTEA) Assay for ABC Transporter (ABCB11) using HepaRG (AID 2283463). The gist of the method: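 ABCB11 transcript levels are read by Fluidigm TaqMan qRT-PCR after 48 h chemical treatment of human HepaRG cells. Concentrations span 100 uM downward in half-log steps with 0.5% DMSO; gain or loss is fitted against DMSO controls.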

Read-out in assay [2]: Broad substrate specificity ATP-binding cassette transporter ABCG2 (Homo sapiens) (UniProt Q9UNQ0)
Description: LTEA_HepaRG_ABCG2: Life Technologies and Expression Analysis (LTEA) Assay for ABC Transporter (ABCG2) using HepaRG (AID 2283465). The method, boiled down: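 Read-out is ABCG2 mRNA induction or loss quantified by qRT-PCR after 48 h chemical treatment of human HepaRG cells, normalized to three housekeeping genes. Concentrations reached 100 uM top in half-log steps; fitting was bidirectional against 0.5% DMSO.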

Read-out in assay [3]: ATP-citrate lyase (ACLY), ACLY (gene 47)
Description: LTEA_HepaRG_ACLY: Life Technologies and Expression Analysis (LTEA) Assay for ATP-citrate lyase (ACLY) using HepaRG (AID 2283466). The method, boiled down:
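HepaRG, 48 h exposure, 8-pt half-log dilutions (top 100 uM), 0.5% DMSO. Readout: ACLY mRNA, TaqMan qRT-PCR, housekeeping-normalized (ACTB/GAPDH/POLR2A). Bidirectional curve fit vs DMSO.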

Read-out in assay [4]: Peroxisomal acyl-coenzyme A oxidase 1 (ACOX1) gene, ACOX1 (gene 51)
Description: LTEA_HepaRG_ACOX1: Life Technologies and Expression Analysis (LTEA) Assay for Peroxisomal acyl-coenzyme A oxidase 1 (ACOX1) gene using HepaRG (AID 2283467). The gist of the method: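 Measured by qRT-PCR against three housekeeping genes: ACOX1 transcript change in human HepaRG cells after 48 h dosing. Concentrations ran up to 100 uM in half-log steps. Curves were fitted bidirectionally relative to 0.5% DMSO.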

Read-out in assay [5]: Alkaline Phosphatase, Placental (ALPP) gene, ALPP (gene 250)
Description: LTEA_HepaRG_ALPP: Life Technologies and Expression Analysis (LTEA) Assay for Alkaline Phosphatase, Placental (ALPP) gene using HepaRG (AID 2283468).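 As to AC50: differentiated human HepaRG liver cells in serum-free induction medium.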 The method, boiled down: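 qRT-PCR readout of ALPP mRNA (Fluidigm TaqMan), normalized to ACTB/GAPDH/POLR2A, after 48 h chemical exposure of HepaRG cells; 8-point half-log series, top 100 uM, 0.5% DMSO vehicle. Bidirectional curve fit versus DMSO baseline.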

Read-out in assay [6]: Bcl-2 (BAD) gene, BAD (gene 572)
Description: LTEA_HepaRG_BAD: Life Technologies and Expression Analysis (LTEA) Assay for Bcl-2 (BAD) gene using HepaRG (AID 2283469). The method, boiled down:
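BAD transcript change, measured by qRT-PCR against three housekeeping genes and fitted in both directions relative to 0.5% DMSO, after 48 h chemical treatment of human HepaRG liver cells at concentrations up to 100 uM.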

Read-out in assay [7]: Bcl-2 (BAX) gene, BAX (gene 581)
Description: LTEA_HepaRG_BAX: Life Technologies and Expression Analysis (LTEA) Assay for Bcl-2 (BAX) gene using HepaRG (AID 2283470). The method, boiled down:
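Concentration-response endpoint fitted in both directions relative to 0.5% DMSO vehicle. Human HepaRG cultures receive test chemicals for 48 h at up to 100 uM; BAX mRNA is quantified by qRT-PCR against housekeeping genes.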

Read-out in assay [8]: adenosine kinase (ADK) gene, ADK (gene 132)
Description: LTEA_HepaRG_ADK: Life Technologies and Expression Analysis (LTEA) Assay for adenosine kinase (ADK) gene using HepaRG (AID 2283471). The method, boiled down:
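HepaRG (human liver), 48 h chemical exposure, 8-pt half-log series, top 100 uM, 0.5% DMSO vehicle. Readout: ADK mRNA by qRT-PCR vs housekeeping genes; bidirectional curve fit relative to DMSO baseline.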

Read-out in assay [9]: Alpha-fetoprotein (AFP) gene, AFP (gene 174)
Description: LTEA_HepaRG_AFP: Life Technologies and Expression Analysis (LTEA) Assay for Alpha-fetoprotein (AFP) gene using HepaRG (AID 2283472). The gist of the method: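 After a 48 h plating period, cells are moved to serum-free induction medium and dosed in duplicate (100 uM maximum, half-log dilutions, 0.5% DMSO) for another 48 h. Total RNA goes to TaqMan qRT-PCR; AFP signal is housekeeping-normalized.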

Read-out in the next assay: BCL2L11 (gene 10018)
Description: LTEA_HepaRG_BCL2L11: Life Technologies and Expression Analysis (LTEA) Assay for Bcl-2 (BCL2L11) gene using HepaRG (AID 2283473). The gist of the method:
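HepaRG, 48 h exposure, 8-pt half-log series from 100 uM in 0.5% DMSO, duplicates; qRT-PCR (Fluidigm TaqMan) for BCL2L11, housekeeping-normalized; bidirectional curve fit relative to DMSO baseline.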

Read-out in assay [10]: Apolipoprotein A-V (APOA5) gene, APOA5 (gene 116519)
Description: LTEA_HepaRG_APOA5: Life Technologies and Expression Analysis (LTEA) Assay for Apolipoprotein A-V (APOA5) gene using HepaRG (AID 2283474). The gist of the method: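 HepaRG, 48 h chemical exposure in serum-free induction medium, 8-pt half-log series (top 100 uM), 0.5% DMSO vehicle, duplicates. Readout: APOA5 mRNA by qRT-PCR, housekeeping-normalized; bidirectional fit vs DMSO baseline.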

Read-out in assay [11]: Apoptosis regulator Bcl-2 (Homo sapiens) (UniProt P10415)
Description: LTEA_HepaRG_BCL2: Life Technologies and Expression Analysis (LTEA) Assay for Bcl-2 gene using HepaRG (AID 2283475). The gist of the method: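 Expression change of BCL2 mRNA in HepaRG after 48 h dosing, quantified by TaqMan qRT-PCR against three endogenous controls. Concentration-response used eight points up to 100 uM, vehicle 0.5% DMSO.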

Read-out in assay [12]: Bcl-2 (BID) gene, BID (gene 637)
Description: LTEA_HepaRG_BID: Life Technologies and Expression Analysis (LTEA) Assay for Bcl-2 (BID) gene using HepaRG (AID 2283476). The method, boiled down:
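Gain or loss of BID expression is fitted relative to 0.5% DMSO vehicle. Human HepaRG liver cells received a 48 h chemical exposure over an eight-point concentration range.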

Read-out in the next assay: Caspase-3 (Homo sapiens) (UniProt P42574)
Description: LTEA_HepaRG_CASP3: Life Technologies and Expression Analysis (LTEA) Assay for cysteine-aspartic acid protease (CASP3) using HepaRG (AID 2283477). The method, boiled down:
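HepaRG, 48 h exposure, 8 conc. (top 100 uM, half-log steps, duplicate), 0.5% DMSO vehicle; qRT-PCR of CASP3 transcript, housekeeping-normalised (ACTB/GAPDH/POLR2A); bidirectional curve fit vs DMSO baseline.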

Read-out in assay [13]: Cytochrome P450 (CYP24A1), CYP24A1 (gene 1591)
Description: LTEA_HepaRG_CYP24A1: Life Technologies and Expression Analysis (LTEA) Assay for Cytochrome P450 (CYP24A1) using HepaRG (AID 2283478). The gist of the method: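 qRT-PCR read-out: CYP24A1 transcript levels normalized to three housekeeping genes, bidirectional curve fits against 0.5% DMSO baseline. Human HepaRG cells treated 48 h with chemicals at eight concentrations from 100 uM in half-log steps.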

Read-out in assay [14]: Cytochrome P450 (CYP1A2), CYP1A2 (gene 1544)
Description: LTEA_HepaRG_CYP1A2: Life Technologies and Expression Analysis (LTEA) Assay for Cytochrome P450 (CYP1A2) using HepaRG (AID 2283479). The method, boiled down: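 HepaRG, 48 h exposure, top 100 uM, half-log 8-pt, 0.5% DMSO vehicle, duplicates. Readout: TaqMan qRT-PCR of CYP1A2 mRNA, housekeeping-normalized (ACTB/GAPDH/POLR2A). Gain/loss fit relative to DMSO baseline.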

Read-out in assay [15]: cysteine-aspartic acid protease (CASP8), CASP8 (gene 841)
Description: LTEA_HepaRG_CASP8: Life Technologies and Expression Analysis (LTEA) Assay for cysteine-aspartic acid protease (CASP8) using HepaRG (AID 2283480). The method, boiled down: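 HepaRG, 48 h exposure, duplicate wells; 8 conc, half-log from 100 uM, 0.5% DMSO. Serum-free induction medium. CASP8 mRNA by TaqMan qRT-PCR, norm. ACTB/GAPDH/POLR2A; gain/loss fitted vs DMSO.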

Read-out in assay [16]: Cytochrome P450 (CYP2B6), CYP2B6 (gene 1555)
Description: LTEA_HepaRG_CYP2B6: Life Technologies and Expression Analysis (LTEA) Assay for Cytochrome P450 (CYP2B6) using HepaRG (AID 2283481). The method, boiled down:
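Read-out is CYP2B6 mRNA by TaqMan qRT-PCR, normalized to three housekeeping genes and fitted bidirectionally against 0.5% DMSO baseline. Human HepaRG cells received test chemicals for 48 h, top concentration 100 uM, half-log dilutions.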

Read-out in assay [17]: Cytochrome P450 2C19 (Homo sapiens) (UniProt P33261)
Description: LTEA_HepaRG_CYP2C19: Life Technologies and Expression Analysis (LTEA) Assay for CYP2C19 using HepaRG (AID 2283482). The gist of the method:
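HepaRG, 48 h chemical exposure, 8-pt half-log series from 100 uM in 0.5% DMSO, duplicates. Readout: CYP2C19 mRNA by TaqMan qRT-PCR, housekeeping-normalized. Bidirectional fit vs DMSO baseline; phenobarbital 1mM as induction control.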

Read-out in assay [18]: ABC Transporter (ABCC2), ABCC2 (gene 1244)
Description: LTEA_HepaRG_ABCC2: Life Technologies and Expression Analysis (LTEA) Assay for ABC Transporter (ABCC2) using HepaRG (AID 2283464). The method, boiled down:
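qRT-PCR (TaqMan, Fluidigm array) read-out of ABCC2 mRNA, normalized to three housekeeping genes. Differentiated HepaRG cells were treated 48 h in serum-free induction medium with 8-point half-log series from 100 uM in 0.5% DMSO; curves fitted bidirectionally relative to DMSO.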

Sequence of Cytochrome P450 2C19 (Homo sapiens) (P33261 whole entry, looked up): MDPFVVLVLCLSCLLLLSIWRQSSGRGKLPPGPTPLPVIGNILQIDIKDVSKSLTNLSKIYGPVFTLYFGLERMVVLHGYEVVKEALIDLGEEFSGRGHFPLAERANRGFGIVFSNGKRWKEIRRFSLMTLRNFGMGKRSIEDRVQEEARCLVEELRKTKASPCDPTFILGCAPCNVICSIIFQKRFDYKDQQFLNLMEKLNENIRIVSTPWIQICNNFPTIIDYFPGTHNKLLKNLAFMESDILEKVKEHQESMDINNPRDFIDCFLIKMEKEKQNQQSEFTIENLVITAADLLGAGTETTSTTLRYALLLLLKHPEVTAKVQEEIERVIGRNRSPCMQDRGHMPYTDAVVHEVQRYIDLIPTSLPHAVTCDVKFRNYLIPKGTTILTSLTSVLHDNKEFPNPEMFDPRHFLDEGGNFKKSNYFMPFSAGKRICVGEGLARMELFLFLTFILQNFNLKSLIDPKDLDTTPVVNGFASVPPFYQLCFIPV
Sequence of Caspase-3 (Homo sapiens) (P42574 whole entry, looked up): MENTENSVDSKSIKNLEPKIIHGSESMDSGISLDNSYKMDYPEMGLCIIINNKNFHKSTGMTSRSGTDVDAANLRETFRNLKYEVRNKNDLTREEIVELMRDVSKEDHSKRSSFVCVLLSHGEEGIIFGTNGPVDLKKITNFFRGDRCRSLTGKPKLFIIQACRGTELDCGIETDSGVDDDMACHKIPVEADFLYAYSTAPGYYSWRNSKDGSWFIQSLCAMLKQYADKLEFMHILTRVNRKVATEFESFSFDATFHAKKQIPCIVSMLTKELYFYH
Sequence of Broad substrate specificity ATP-binding cassette transporter ABCG2 (Homo sapiens) (Q9UNQ0 whole entry, looked up): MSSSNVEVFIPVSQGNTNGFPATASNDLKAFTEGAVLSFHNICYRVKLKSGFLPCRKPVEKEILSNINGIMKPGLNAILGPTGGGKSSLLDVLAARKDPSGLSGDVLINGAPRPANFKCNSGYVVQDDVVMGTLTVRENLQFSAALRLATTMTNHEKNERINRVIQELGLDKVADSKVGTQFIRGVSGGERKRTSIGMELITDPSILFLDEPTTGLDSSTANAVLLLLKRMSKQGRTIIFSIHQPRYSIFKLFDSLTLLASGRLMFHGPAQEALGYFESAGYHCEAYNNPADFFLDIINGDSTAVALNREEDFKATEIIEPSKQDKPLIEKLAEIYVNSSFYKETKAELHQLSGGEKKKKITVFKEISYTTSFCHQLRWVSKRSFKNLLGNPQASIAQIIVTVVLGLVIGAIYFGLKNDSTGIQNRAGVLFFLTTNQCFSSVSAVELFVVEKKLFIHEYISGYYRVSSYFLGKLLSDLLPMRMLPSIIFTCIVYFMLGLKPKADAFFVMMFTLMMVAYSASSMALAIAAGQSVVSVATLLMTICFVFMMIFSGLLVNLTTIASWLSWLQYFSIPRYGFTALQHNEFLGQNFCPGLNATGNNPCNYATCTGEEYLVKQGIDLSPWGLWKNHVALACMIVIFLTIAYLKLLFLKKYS
Sequence of Apoptosis regulator Bcl-2 (Homo sapiens) (P10415 whole entry, looked up): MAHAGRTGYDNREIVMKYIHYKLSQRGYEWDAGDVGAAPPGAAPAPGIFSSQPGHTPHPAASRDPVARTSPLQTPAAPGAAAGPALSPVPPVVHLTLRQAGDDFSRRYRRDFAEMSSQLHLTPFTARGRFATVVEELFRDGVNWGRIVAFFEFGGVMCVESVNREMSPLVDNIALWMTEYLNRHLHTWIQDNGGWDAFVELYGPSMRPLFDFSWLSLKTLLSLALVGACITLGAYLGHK

In general, AC50 refers to the midpoint of the concentration-response curve, whichever way the signal moves. In the case of `CC(C)=CCCC(C)CCO` (configuration not stated), the call in assay [1], in assay [2], in [3], in [4], in assay [5] and in assay [6] was inactive. The outcome (in assay [7]; in assay [8]; in assay [9]; in the assay with BCL2L11 (gene 10018); in [10]; in assay [11]) was inactive. For the same compound, the outcome (in [12]; in the assay with Caspase-3 (Homo sapiens); in assay [13]; in assay [15]; in assay [17]) was inactive. Further, the figures for the half-maximal activity concentration (AC50) in assay [14] and in assay [16] were 50 µM (active) and 11.7 µM (active), respectively.
`CCOc1cccc(-n2cc(C(=O)N3CCN(c4cc(C(=O)O)c5ccccc5c4)CC3)nc2-c2ccc(C)cc2)c1`: the AC50 in [1] is 35.5 µM (active); in [2] it was 85.6 µM (active); in [3], 86.6 µM (active); in [4], 70.1 µM (active); in assay [5], 24.1 µM (active); in [7] it was 12.5 µM (active). The AC50 in [8] is 82.9 µM (active); in assay [9], 29.8 µM (active); with BCL2L11 (gene 10018), 87.8 µM (active); in assay [10], 64.2 µM (active); in assay [11], 84.5 µM (active); in assay [12], 80.7 µM (active). Besides, the AC50 is 82.9 µM (active) in the assay with Caspase-3 (Homo sapiens); 27.7 µM (active) in [14]; 87.9 µM (active) in [15]; 26.5 µM (active) in assay [16]; 32.6 µM (active) in [17]. In addition, the call in [6] and in [13] was inactive.
For the compound `CC(=O)c1ccc2c(c1)[C@H](NC(=O)c1ccc(F)cc1)[C@@H](O)C(C)(C)O2`, the compound was called inactive in assay [1], in assay [2], in assay [3], in [4], in assay [5] and in assay [6]. The outcome (in assay [7]; in [8]; in the assay with BCL2L11 (gene 10018); in assay [10]; in assay [11]; in assay [12]) was inactive. In addition, the compound was called inactive (in the assay with Caspase-3 (Homo sapiens); in [13]; in assay [14]; in assay [15]). Besides, the values for the AC50 in [18], in assay [16] and in [17] were 9.67 µM (active), 68.4 µM (active) and 16.3 µM (active), respectively.
